About 79,000 compounds went through this panel and 15% of them were active in at least one assay; those are over-represented in the sample as a whole. Activity calls are given as the source filed them. No stated cut-off is given here; in the data, active means growth inhibition above about 70%; inactive means the rest.
Experiments:
[1] = NCI Yeast Anticancer Drug Screen. Data for the rad50 strain (AID 155);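 further: 0% = growth of vehicle-only cultures of the same strain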; details: S. cerevisiae rad50 strain growth inhibition, stronger effect = higher value
How it was run: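 A DNA repair-deficient yeast mutant serves as the test organism; compound-induced growth inhibition is calculated against vehicle-treated cells.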

[2] = NCI Yeast Anticancer Drug Screen. Data for the mec2-1 strain (AID 157); details: S. cerevisiae mec2-1 strain, stronger effect = higher value
How it was run: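 Each compound was tested on mec2-1 yeast, a strain altered in DNA damage repair or cell cycle control. Growth inhibition is reported relative to vehicle.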

[3] = NCI Yeast Anticancer Drug Screen. Data for the sgs1 mgt1 strain (AID 161);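 further: 0% = growth of cultures given vehicle only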; details: S. cerevisiae sgs1 mgt1 strain, stronger effect = higher value
How it was run: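 Test agents were incubated with a DNA-repair-mutant yeast strain. Growth was then read and compared against vehicle-treated controls.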

[4] = NCI Yeast Anticancer Drug Screen. Data for the cln2 rad14 strain (AID 165);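 further: 0% = growth equal to vehicle treated cultures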; details: S. cerevisiae cln2 rad14 strain, stronger effect = higher value
How it was run: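 Test compounds were added to cln2 rad14 yeast cultures; inhibition of growth was then determined by comparison with vehicle treatment.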

[5] = NCI Yeast Anticancer Drug Screen. Data for the bub3 strain (AID 167); details: S. cerevisiae bub3 mutant strain, stronger effect = higher value
How it was run: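 Inhibition values come from growth of compound-treated mutant yeast normalised to vehicle-treated controls.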

[6] = NCI Yeast Anticancer Drug Screen. Data for the mlh1 rad18 strain (AID 175); details: S. cerevisiae mlh1 rad18 strain growth inhibition, stronger effect = higher value
How it was run: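 Inhibition values reflect reduced growth of mutant yeast versus vehicle-treated controls following compound exposure; the mutations affect DNA damage repair.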

[7] = at 5.0 µM (retest, dose inferred, filed as 0.5)
[8] = at 50.0 µM (retest, dose inferred, filed as 5.0)

Measured: growth inhibition

CN(/N=C\c1ccc2ccccc2c1)C1=NCCCN1
inactive: [1]; [8] 68% | [1]; at 50.0 µM 56.8% | [2]; [8] 67% | [2]; at 50.0 µM 33.6% | [3]; [8] 56% | [3]; at 50.0 µM 49.6% | [4]; [8] 66% | [4]; at 50.0 µM 7.7% | [6]; at 50.0 µM 60.9%
active: [1]; [7] 97% | [2]; [7] 99% | [3]; [7] 98% | [4]; [7] 97% | [5]; [7] 98% | [5]; [8] 96% | [5]; at 50.0 µM 99.2% | [6]; [7] 97% | [6]; [8] 79%

COc1ccc(C(=O)C2OC2c2ccccc2)cc1 (configuration not stated)
inactive: [1]; [7] -2% | [1]; [8] 23% | [1]; at 50.0 µM 42.4% | [2]; [7] -6% | [2]; [8] 9% | [2]; at 50.0 µM 15.4% | [3]; [7] -1% | [3]; [8] 20% | [3]; at 50.0 µM 30% | [4]; [7] -32% | [4]; [8] 3% | [4]; at 50.0 µM 20.1% | [5]; [7] 3% | [5]; [8] 18% | [5]; at 50.0 µM 58.5% | [6]; [7] 7% | [6]; [8] 59% | [6]; at 50.0 µM 34.7%

O=[N+]([O-])c1cc(NC(=S)SCc2ccccc2)ccc1Cl
inactive: [4]; [7] 29% | [5]; [7] 8%
active: [1]; [7] 92% | [1]; [8] 98% | [1]; at 50.0 µM 98.8% | [2]; [7] 74% | [2]; [8] 99% | [2]; at 50.0 µM 99.3% | [3]; [7] 92% | [3]; [8] 99% | [3]; at 50.0 µM 99.2% | [4]; [8] 97% | [4]; at 50.0 µM 99.1% | [5]; [8] 97% | [5]; at 50.0 µM 99.2% | [6]; [7] 91% | [6]; [8] 99% | [6]; at 50.0 µM 99.2%

CCCCCCN(CCCCCC)CCCCCC
inactive: [1]; [7] 3% | [1]; [8] -4% | [1]; at 50.0 µM 28.6% | [2]; [7] -2% | [2]; [8] -7% | [2]; at 50.0 µM 10.8% | [3]; [7] 0% | [3]; [8] -2% | [3]; at 50.0 µM 9.75% | [4]; [7] -37% | [4]; [8] -6% | [4]; at 50.0 µM 3.55% | [5]; [7] 10% | [5]; [8] 12% | [5]; at 50.0 µM 7.8% | [6]; [7] -3% | [6]; [8] 3% | [6]; at 50.0 µM 35.8%

COc1ccc2ccc(/C=C/[N+](=O)[O-])cc2c1OC
inactive: [1]; [7] 48% | [1]; at 50.0 µM 55.1% | [2]; [7] 40% | [3]; [7] 53% | [3]; at 50.0 µM 34.8% | [4]; [7] 41% | [4]; at 50.0 µM 37.9% | [5]; [7] 67% | [6]; [7] 37% | [6]; at 50.0 µM 67.6%
active: [1]; [8] 98% | [2]; [8] 99% | [2]; at 50.0 µM 88.2% | [3]; [8] 99% | [4]; [8] 99% | [5]; [8] 99% | [5]; at 50.0 µM 85.3% | [6]; [8] 98%

CC(C)(C)[Si](C)(C)OCC1OC(n2cnc3c(NC(=O)c4ccccc4)ncnc32)CC1O (configuration not stated)
inactive: [1]; [7] 2% | [1]; [8] 4% | [1]; at 50.0 µM 10% | [2]; [7] -2% | [2]; [8] 4% | [2]; at 50.0 µM -28.8% | [3]; [7] -1% | [3]; [8] 6% | [3]; at 50.0 µM 3.25% | [4]; [7] -1% | [4]; [8] 2% | [5]; [7] -2% | [5]; [8] -4% | [5]; at 50.0 µM 10.5% | [6]; [7] -2% | [6]; [8] 4% | [6]; at 50.0 µM 32.5%
active: [4]; at 50.0 µM 77.6%

NC(N)=N/N=C(\c1ccc(F)cc1)c1ccc(C(F)(F)F)cc1
active: [1]; [8] 99% | [1]; at 50.0 µM 72.6% | [2]; [8] 96% | [3]; [8] 99% | [3]; at 50.0 µM 80.5% | [4]; [8] 93% | [5]; [8] 99% | [5]; at 50.0 µM 83.7% | [6]; [8] 99% | [6]; at 50.0 µM 85.8%
inactive: [1]; [7] 5% | [2]; [7] -3% | [2]; at 50.0 µM 30.2% | [3]; [7] -2% | [4]; [7] -4% | [4]; at 50.0 µM -12.7% | [5]; [7] -1% | [6]; [7] 0%

COc1ccc2c(c1)C(O)=C(CC=C(C)C)C(=O)C2=O
active: [6]; [8] 79%
inactive: [1]; [7] -2% | [1]; [8] 16% | [1]; at 50.0 µM 26.8% | [2]; [7] 22% | [2]; [8] 46% | [2]; at 50.0 µM 35% | [3]; [7] 27% | [3]; [8] 61% | [3]; at 50.0 µM 20.2% | [4]; [7] 7% | [4]; [8] 1% | [4]; at 50.0 µM 46.3% | [5]; [7] 8% | [5]; [8] 23% | [5]; at 50.0 µM 4.1% | [6]; [7] 35% | [6]; at 50.0 µM 41.4%

C(=C\c1cnnc2ccccc12)/c1cccnc1
inactive: [1]; [7] 11% | [1]; [8] 45% | [1]; at 50.0 µM 20.8% | [2]; [7] 18% | [2]; [8] 37% | [2]; at 50.0 µM -10.8% | [3]; [7] 11% | [3]; [8] 35% | [3]; at 50.0 µM 2.15% | [4]; [7] 6% | [4]; [8] 32% | [4]; at 50.0 µM 42.6% | [5]; [7] 6% | [5]; [8] 22% | [5]; at 50.0 µM -13.2% | [6]; [7] 8% | [6]; [8] 36% | [6]; at 50.0 µM 13.7%
